Measurements as given in PubChem BioAssay AID449764 (Southern Research Specialized Biocontainment Screening …, 2010).
About 1,700 (74%) of roughly 2,300 compounds were called active. The rule behind the calls is not given here. The set was probably picked from earlier hits. The list shows a part of the results. Where a call stands in place of a potency, no number is given. Potency and affinity values are given separately.

assay: Mycobacterium tuberculosis H37Rv growth inhibition, no glycerol, confirmatory dose response (AID 449764); settings: series mostly up to 100 µM;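 note: growth read after 7 days of incubation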

Structure (SMILES) | outcome
C=CCn1c(Cc2cccs2)nnc1SCC(=O)Nc1ccc(C(=O)OCC)cc1 | inactive
CCCCCCCC(=O)N/N=C(/C)c1c(O)cc(C)oc1=O | inactive
CN1CCN(CC/C=C2/c3ccccc3Sc3ccc(S(=O)(=O)N(C)C)cc32)CC1 | inactive
O=c1oc2cc(O)ccc2c2ccccc12 | inactive
CCCCCOc1ccc(N2C(=O)C3C4C=CC(C3C2=O)N(C)C4=O)cc1 (stereo unspecified) | inactive
O=c1c2cc(-c3ccccc3)sc2ncn1/N=C/c1ccco1 | inactive
O=C(NC1CCCCC1)C(c1ccc2ncccc2c1)N(Cc1ccco1)C(=O)c1ccc2c(c1)OCCO2 (stereo unspecified) | inactive
CCCCc1ccc(NC=C2C(=O)OC3(CCCCC3)OC2=O)cc1 | inactive
O=C(Nc1ccc(N2CCOCC2)c(Cl)c1)c1c(F)c(F)c(F)c(F)c1F | inactive
Cc1cc(N2CCCCC2)n2ncc(-c3ccc(Cl)cc3)c2n1 | inactive
CCSCc1nnc(SCC(=O)Nc2cccc(SC)c2)n1C | inactive
Cc1ccc(C(=O)N/N=C/C=C/c2ccccc2)cc1 | inactive
Cc1nn(Cc2ccccc2)c(C)c1C(=O)OCC(=O)c1cc(C)n(CC(F)(F)F)c1C | inactive
CCCCCC(=O)Nc1cccc2ccccc12 | inactive
Cc1cc(C)c2nc(N3CCCC(C(=O)N4CCN(c5ncccn5)CC4)C3)sc2c1 (stereo unspecified) | inactive
Cc1c(NC(=O)c2ccc([N+](=O)[O-])o2)cccc1-c1nc2ncccc2o1 | inactive
CCCCCOC(=O)Nc1nnc(CCCCC)s1 | inactive
C/C(CC(=O)Nc1ccc(C)c(Cl)c1)=N\NC(=O)Cc1cnc(N)s1 | inactive
Cc1ccc(N/N=C/C=C/c2ccco2)cc1 | inactive
CCOC(=O)N1CCN=C1SCc1ccc(C(F)(F)F)cc1 | inactive
O=C(CSc1nc2ccccc2[nH]1)N1c2ccccc2Sc2ccccc21 | inactive
CCOC(=O)Oc1ccc2oc(C)c(C(=O)OCCOC)c2c1 | inactive

Structure (SMILES) | outcome
C=CC[N@@+]12CC[C@]34c5ccccc5N5/C=C6\C7N(/C=C(\C53)[C@@H](C[C@@H]41)/C(=C/CO)C2)c1ccccc1[C@@]71CC[N@@+]2(CC=C)C/C(=C\CO)[C@@H]6C[C@@H]12 (stereo partly specified) | inactive
CCOC(=O)c1c(CN2CCN(Cc3ccccc3)CC2)n(C)c2cc(Br)c(OC)cc12 | inactive
O=C1N[C@@H](Cc2ccccc2)C(=O)N2[C@H]3Nc4ccccc4[C@@]3([C@]34C[C@H]5C(=O)N[C@@H](Cc6ccccc6)C(=O)N5[C@H]3Nc3ccccc34)C[C@@H]12 | inactive
CCC(=O)c1coc2ccc(O)cc12 | inactive
CC(C)NCC(O)c1ccc(O)c(O)c1 (stereo unspecified) | inactive
CCc1ccc(-n2nc3cc(C)c(N)cc3n2)cc1 | inactive
CCOc1ccc(N2C(=O)CS/C2=C(\C(Cl)=C(Cl)Cl)[N+](=O)[O-])cc1 | inactive
CC(=O)c1c(C)n([O-])c2cc(F)c(F)cc2[n+]1=O | inactive
CCCCn1c(-c2ccc(C(C)(C)C)cc2)nc2cc3[nH]c(=O)c(C(C)C)nc3cc21 | inactive
Cc1nn(-c2ccccc2)c(N2CCCC2)c1/C=N/Nc1ccc(S(N)(=O)=O)cc1[N+](=O)[O-] | inactive
CC(=O)/C(=N\Nc1ccc(C)cc1)N1CCOCC1 | inactive
Cc1ccc(C(=O)CCC(=O)OCC(=O)Nc2c(C)nn(-c3ccccc3)c2C)cc1 | inactive
CCCCCn1c(CN2CCN(c3cccc(Cl)c3)CC2)nc2c1c(=O)[nH]c(=O)n2C | inactive
CSc1cccc(N=C2C(=O)Nc3ccccc32)c1 | inactive
Cc1ccc(Sc2ccc(/C=C3/C(=O)NN(c4ccccc4)C3=O)o2)cc1 | inactive
COc1cccc(C(=O)/C=C2\Sc3ccccc3N2C)c1 | inactive
Fc1ccc(-c2nnc(CSc3nnc(-c4cccs4)o3)o2)cc1 | inactive
CC/C(=C\C(=O)c1cccnc1)Nc1ccc(C)c(C)c1 | inactive
C=C(C)C1CC=C(C)/C(=N/NC(=O)CNc2ccc(OCC)cc2)C1 (stereo unspecified) | inactive
Cc1[nH]nc2nc3c(c(OC(=O)c4ccccc4)c12)c(=O)n(C)c(=O)n3C | inactive
O=C1CC(Nc2ccc3ccccc3c2)C(=O)N1Cc1ccccc1 (stereo unspecified) | inactive
O=C(COC(=O)C1CCN(c2ccc(C(F)(F)F)cn2)CC1)Nc1ccc(F)cc1[N+](=O)[O-] | inactive

Structure (SMILES) | outcome
Cc1ccc(N=Nc2c(C)[nH]n(C(N)=S)c2=O)cc1 | inactive
O=C(Nc1cccc(C(F)(F)F)c1)c1ccc2nc(-c3ccco3)c(-c3ccco3)nc2c1 | inactive
Nc1cccc(-c2cc3ccccc3oc2=O)c1 | inactive
CC(C)c1nnc(NC(=O)CCC(=O)N2CCN(c3ccc(Cl)cc3)CC2)s1 | inactive
CCCC(=O)Nc1sc2c(c1C#N)CCCCC2 | inactive
O=[N+]([O-])c1ccc(COc2ccc(-c3[nH]ncc3-c3ccc(Cl)cc3)c(O)c2)cc1 | inactive
Cc1nc(S/C(=C/c2ccc(-c3ccc(Cl)cc3)o2)C(=O)O)n[nH]1 | inactive
Cc1ccc(NN=C2c3ccccc3-c3ccccc32)cc1 | inactive
CN1CCC(=NNC(=O)C(=O)Nc2ccccc2F)CC1 | inactive
O=C(Nc1cccc(-c2ccc(N3CCCCC3)nn2)c1)c1ccc(Br)o1 | inactive
CCOC(=O)c1sc(C)c2c(=O)n(CC(=O)c3ccc(Br)cc3)nnc12 | inactive
CCOC(=O)c1ccc(N2CC(O)=C(c3nc4ccccc4c(=O)[nH]3)C2=N)cc1 | inactive
Cc1ccc(-c2cccc(NC(=O)C3C4C=CC(C4)C3C(=O)O)c2)o1 (stereo unspecified) | inactive
CCN(CC)S(=O)(=O)c1cccc(NC(=O)Nc2cccc(C(F)(F)F)c2)c1 | inactive
COc1cc2[nH]c3c(N4CCN(c5ccccn5)CC4)ncnc3c2cc1OC | inactive
CC1Nc2ncnc(N3CCN(c4ccccc4)CC3)c2N(Cc2ccc(Br)cc2)C1=O (stereo unspecified) | inactive
Clc1ccc(CSc2ncn[nH]2)cc1 | inactive
COc1ccc(-c2ccnc3nc(N4CCN(c5ccccc5)CC4)nn23)cc1 | inactive
c1ccc(CCN2CN=C(Nc3nc4ccccc4o3)NC2)cc1 | inactive
Cc1ccc(NC(=O)COC(=O)c2ccc(=O)n(Cc3ccccc3)n2)cc1F | inactive
COc1cc(OC)nc(Oc2ccccc2C(=O)Oc2ccc(Cl)cc2)n1 | inactive
CCNc1nc(NC(C)(C)C)nc(N2CCCCC2)n1 | inactive
